According to PubChem BioAssay AID1523 (The Scripps Research Institute Molecular Screening Center, 2009):
This is one part of the list. Unmarked numbers belong to inactive results. Calls of active or inactive are those of the source. Rule as the data show it: active = activation above about 12%; inactive = the rest. Non-standard residues stand in square brackets, D forms with d. Residues, ends and D or L forms follow the SMILES beside them. ξ: configuration not given here. ξM = CSCCC(N)C(=O)O

Target: Sphingosine 1-phosphate receptor 4 (Homo sapiens) (UniProt O95977)
Sequence (O95977 whole entry, looked up): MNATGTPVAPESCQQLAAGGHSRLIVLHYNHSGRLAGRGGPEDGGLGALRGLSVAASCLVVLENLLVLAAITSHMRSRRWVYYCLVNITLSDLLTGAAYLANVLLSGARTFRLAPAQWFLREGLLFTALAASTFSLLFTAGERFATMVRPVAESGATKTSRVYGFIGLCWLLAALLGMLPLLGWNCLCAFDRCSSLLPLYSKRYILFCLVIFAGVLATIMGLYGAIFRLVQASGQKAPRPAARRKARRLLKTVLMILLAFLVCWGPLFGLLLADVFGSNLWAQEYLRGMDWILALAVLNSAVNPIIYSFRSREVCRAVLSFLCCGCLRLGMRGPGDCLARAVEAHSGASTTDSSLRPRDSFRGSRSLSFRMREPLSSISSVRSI
Assay: S1P4 receptor agonists, retest, confirmation, cell-based, high throughput (AID 1523);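 also: 0% = vehicle and 100% = full reference agonist response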
Conditions: S1P4 agonist cell-based reporter assay; at 4.98 µM; hits give high values

Compared with `COC(=O)CNC(=O)C(CCSC)NC(C)=O` (configuration not stated) (Ac-[ξM]-Gly-OMe), `CCCCCNC(=O)c1cccnc1SCC(=O)Nc1ccccc1OC` is lower in activation: -1.87% for the first, -2.09% for the second.

First: Cc1ccc(NC(=O)Nc2ccccc2)c(Br)c1
Second: CC(=O)Nc1ccccc1NC(=O)c1cc(C)cc(C)c1
The activation of the first is higher: -1.05% for the first, -2.02% for the second.

First: CC(=O)Nc1ccc(SCC(=O)Nc2ccccc2Oc2ccccc2)cc1
Second: COc1ccccc1CNC(=O)CNC(=O)c1cn(-c2ccccc2OC)c(=O)c2ccccc12
The activation of the first is lower: -3.24% for the first, -1.82% for the second.

Going from `O=C(CSc1nnc(Nc2ccccc2)s1)Nc1cccnc1Cl` to `CCn1c(CNC(=O)c2ccc(OC)c(OC)c2)nnc1SCC(=O)Nc1ccccc1`, the activation falls from -0.71% to -2.38%.

Compared with `CC1CCCC(NC(=O)COC(=O)[C@@H]2CC(O)CN2S(=O)(=O)c2ccc3c(c2)OCCO3)C1C` (some centres not stated), `O=C(COC(=O)Cc1ccc(F)cc1)Nc1cc(S(=O)(=O)N2CCOCC2)ccc1N1CCCC1` is higher in activation: -1.06% for the first, -0.73% for the second.

Going from `CC(Oc1ccc(Br)cc1Br)C(=O)NC1CCCC1` (configuration not stated) to `O=C(COC(=O)c1cc([N+](=O)[O-])ccc1NCc1ccccc1)NC1CCCCC1`, the activation falls from -1.69% to -2.43%.

Going from `O=C(CSc1nncn1-c1cccnc1)N1CCOCC1` to `CC(C)C(c1nnnn1C(C)(C)C)N1CCN(Cc2cccnc2)CC1` (configuration not stated), the activation falls from -1.73% to -2.62%.

Going from `Cc1cc(C)c(C#N)c(SCC(=O)NN2CC(=O)N(c3ccccc3F)CC2=O)n1` to `COc1ccc(-n2c(C)cc(C(=O)CN3C(=O)NC4(CCc5ccccc54)C3=O)c2C)cc1` (configuration not stated), the activation falls from -0.87% to -1.26%.

Going from `COc1ccc(C2CC(c3cccs3)=NN2c2ccc(F)cc2)cc1OC` (configuration not stated) to `COc1ccc(N2C(=O)C(Cc3ccccc3)NC2=S)cc1` (configuration not stated), the activation falls from 10.7% to -1.44%.

First: O=C(CSc1ccc(-c2ccc(F)cc2)nn1)Nc1ccc2c(c1)OCCO2
Second: C=CCn1c(SCn2nnc3ccccc3c2=O)nnc1-c1ccc(Cl)cc1
The activation of the first is lower: -1.49% for the first, -1.29% for the second.

Compared with `CSc1sc(C(=O)NNC(=O)c2ccc(Cl)cc2)c2c1C=CCC2`, `Cc1cc(NC(=O)c2cc(-c3cccs3)on2)nn1Cc1ccc(Cl)cc1` is higher in activation: -2.13% for the first, -0.63% for the second.

First: Cc1cc(C)nc(N(C#N)CC(=O)Nc2ccccc2)n1
Second: CCC(=O)/C(=C(/O)c1ccccc1)c1nc2ccccc2[nH]1
The activation of the first is higher: -0.69% for the first, -1.45% for the second.

Compared with `CCC(C)NC(=O)C1c2ccccc2Oc2ccccc21` (configuration not stated), `Cc1noc(C)c1COC(=O)COc1ccc(-c2ccccc2)cc1` is lower in activation: 0.12% for the first, -2.48% for the second.

First: CCOc1ccc(-c2nnc(-c3ccco3)o2)cc1
Second: N/C(=N\OC(=O)Cc1ccc([N+](=O)[O-])cc1)c1ccccn1
The activation of the first is higher: -1% for the first, -3.04% for the second.

Compared with `O=[N+]([O-])c1cccc(Nc2c3ccccc3nc3ccccc23)c1`, `COC(=O)[C@@H]1CC[C@H](C)[C@@H](c2ccc(C)cc2)N1C(=O)c1ccc(/C=N/O[C@H](C)c2cn([C@@H]3COC[C@H]3O)nn2)cc1` is lower in activation: 6.3% for the first, -1.25% for the second.

For `COc1ccc(C2CC(c3cccs3)=NN2c2ccccc2)cc1` (configuration not stated), the activation was 23.1% (active).
In the case of `CNC(=O)c1[nH]cnc1C(=O)N[C@@H](CC(C)C)C(=O)OCc1ccccc1`, the activation is reported as 48% (active).
